Screens from PubChem BioAssay.
Rows were chosen to be rich in hits. Some 2.6% of all compounds tested hit in one or more screens of this group.
PHOSPHO1 inh – inhibitors of human PHOSPHO1 phosphatase | Q8TCT1 | recombinant PHOSPHO1, absorbance phosphatase assay | inhibition, % at 13.3 µM | 290,000 tested, 1.1% active | AID 1565; in the data active means inhibition above about 60%
eIF4H inh – inhibitors of RNA binding by human eIF4H; Q15056; inhibition, % at 35 µM; eIF4H fluorescence polarization binding assay; 290,000 tested, 0.94% active;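 further: calls also rest on retests at 20 µM and on dose response follow-up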
PABP polyA inh – PABP-poly(A) binding inhibition | calls only at 35 µM | P11940 | 290,000 tested, 1% active | PABP-poly(A) RNA binding, fluorescence polarization;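 further: calls also rest on retests at 20 µM and on dose response follow-up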
PABP1 MLLE inh – blocks PAM2 peptide binding to the PABP1 MLLE domain. 360,000 tested, 0.36% active. inhibition, % at 20 µM. GST-MLLE / FITC-PAM2 fluorescence polarization; in the data active means inhibition above about 35%, passing the limit was not always enough;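 further: plate controls were DMSO wells with GST-MLLE for no effect and wells lacking GST-MLLE protein for full effect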
AI-2 QS modul – Vibrio harveyi AI-2 quorum sensing modulation; Vibrio harveyi JMH597 AI-2 luminescence/OD600 ratio, 9 h; hits give low values; strain lacks LuxN and CqsS sensors; 0 = neutral-control median; AID 2094; 300,000 tested, 0.4% active; activity change, % at 7.5 µM; in the data active means activity change below about -75%, passing the limit was not always enough; inconclusive means no clear call, values can overlap the other calls;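 further: luminescence divided by OD600 gain over 9 h not by final OD600 alone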
ABCB6 inh 2 – blocks the human ABCB6 transporter; Q9NP58; K562-ABCB6 porphyrin accumulation, flow cytometry, 1 h; hits give low values; fluorescence ratio to DMSO, % at 10 µM; 360,000 tested, 0.19% active;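 active means fluorescence ratio to DMSO below 75%, the collection mean minus 3 SD; inconclusive means too few cells collected in the well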;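 further: signal is porphyrin accumulated inside mitochondria; 100% equals median channel fluorescence of DMSO control wells; lower ratio means ABCB6 inhibition with less porphyrin fluorescence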
Target sequence (Q9NP58 whole entry, looked up): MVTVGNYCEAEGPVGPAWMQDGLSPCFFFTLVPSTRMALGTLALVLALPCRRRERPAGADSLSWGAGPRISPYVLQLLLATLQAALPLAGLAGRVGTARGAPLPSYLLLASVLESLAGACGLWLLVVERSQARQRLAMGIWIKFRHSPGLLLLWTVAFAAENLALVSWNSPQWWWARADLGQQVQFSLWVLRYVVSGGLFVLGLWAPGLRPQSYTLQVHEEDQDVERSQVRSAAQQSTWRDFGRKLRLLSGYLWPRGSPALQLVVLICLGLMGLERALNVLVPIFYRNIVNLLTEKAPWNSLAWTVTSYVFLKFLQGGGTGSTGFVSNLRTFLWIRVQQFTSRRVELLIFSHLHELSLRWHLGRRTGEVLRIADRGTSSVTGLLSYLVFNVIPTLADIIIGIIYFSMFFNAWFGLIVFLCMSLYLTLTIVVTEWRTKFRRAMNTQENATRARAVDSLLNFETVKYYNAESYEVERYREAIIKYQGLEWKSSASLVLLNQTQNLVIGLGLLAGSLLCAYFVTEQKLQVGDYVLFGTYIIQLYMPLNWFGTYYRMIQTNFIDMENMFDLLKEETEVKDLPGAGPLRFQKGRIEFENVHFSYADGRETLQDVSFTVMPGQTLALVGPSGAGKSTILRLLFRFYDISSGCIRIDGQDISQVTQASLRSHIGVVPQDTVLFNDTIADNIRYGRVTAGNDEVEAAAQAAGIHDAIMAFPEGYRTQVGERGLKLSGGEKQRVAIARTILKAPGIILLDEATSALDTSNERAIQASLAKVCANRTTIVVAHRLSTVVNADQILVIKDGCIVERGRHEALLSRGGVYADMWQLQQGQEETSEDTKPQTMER
* marks the source's active call; other numbers are inactive results; i = inactive; ? = inconclusive; nt = not tested or not shown; + = active, no number. Unless noted, how the calls were made is not given here.

SMILES	PHOSPHO1 inh	eIF4H inh	PABP polyA inh	PABP1 MLLE inh	AI-2 QS modul	ABCB6 inh 2
C/C(=N\Nc1ccc(C(F)(F)F)cn1)c1ccncc1	32	+	+	2	17	102
OC[C@@H]1CN(CCN2CCOCC2)C[C@H](n2cnc3c(N4CCOCC4)ncnc32)O1	nt	nt	nt	3	nt	94
O=C1/C(=C/c2cccnc2)SC(=S)N1CC1CCCO1 (stereo not given)	27	-3	i	35	23	96
Cc1cc(Cl)ccc1C(O)c1ncc(-c2ccc(Cl)cc2)[nH]1 (stereo not given)	nt	nt	nt	1	nt	94
Fc1ccc(NC(=S)NCc2ccccc2Cl)cc1	5	-4	i	-28	-5	62*
COc1ccccc1C1CC(c2cccs2)=Nc2ccccc2S1 (stereo not given)	94*	3	i	46*	27	91
C=CCn1c(=O)/c(=C/c2ccc(C)o2)s/c1=C(/C#N)C(=O)c1ccccc1	83*	?	+	-111	13	122
Oc1c(Br)cc(Br)cc1C=Nc1cccnc1	26	32	i	39*	15	100
CCCCCCCCS(=O)c1sc2nc3c(cc2c1N)CCCC3 (stereo not given)	nt	nt	nt	4	13	97
CC(C)C[C@@H]1COc2cc(N3CCSCC3)ccc2S(=O)(=O)N1	nt	nt	nt	nt	nt	97
N=c1c[n+](-c2ccc(Cl)cc2)[n-]o1	93*	7	i	-14	0	86
CCc1ccc(C(=O)Nn2cnc3ccccc3c2=O)cc1	28	6	i	-11	-80*	99
CCOc1ccc(C(=O)/C=C/c2ccc(SC)cc2)cc1	5	5	i	-5	-12	99
Cc1ccc(C(=O)N2CCC2(C)C(=O)NC(C)C)cc1 (stereo not given)	nt	nt	nt	9	nt	106
CN(C)CCCNC(=O)c1cccc(-c2cnc3cccnn23)c1	nt	nt	nt	15	nt	101
O=C1CCn2c1c(O)c1ccccc1c2=O	nt	nt	nt	45*	nt	94
C=CCn1c(-c2cccn(Cc3ccc(Cl)cc3Cl)c2=O)n[nH]c1=S	32	-8	i	8	18	101
O=C(CN1C(=O)c2ccccc2S1(=O)=O)Nc1ncc(Cl)cc1Cl	nt	nt	nt	49*	nt	96
O=C1C=C(Nc2ccc(O)cc2)CC(c2ccco2)C1 (stereo not given)	-29	0	i	5	5	103
[N-]=[N+]=NC(c1ccccc1)C(NC(=O)c1cc(C(F)(F)F)cc(C(F)(F)F)c1)c1ccccc1 (stereo not given)	nt	nt	nt	nt	nt	102
Cc1cc(C)n2nc(SCc3cc(=O)oc4cc(O)ccc34)nc2n1	45	?	+	nt	28	nt
COc1ccc(NC(=O)c2ccc(NC(=O)c3ccncc3)cc2)cc1	12	-8	i	-27	20	105
Cc1ccc(NC(=O)Cc2n[nH]c(=S)n2C)cc1	-5	-2	i	-11	2	99
Cc1c(C(=O)Nc2c(C)n(C)n(-c3ccccc3)c2=O)oc2c(Cl)cccc12	41	4	i	4	15	98
CCN(CC)CCCN1C(=O)CSC1c1ccc([N+](=O)[O-])cc1 (stereo not given)	29	-14	i	42*	32	100
SMILES	PHOSPHO1 inh	eIF4H inh	PABP polyA inh	PABP1 MLLE inh	AI-2 QS modul	ABCB6 inh 2
Cc1ccccc1-n1nc2c(c1NC(=O)COc1ccc(Cl)cc1)CS(=O)C2 (stereo not given)	-4	-3	i	-1	6	98
COc1ccc(S(=O)(=O)Nc2ccccn2)cc1	19	1	i	5	24	97
COc1ccc(N2CCN(C(=O)CSc3ncccc3-c3nc4ccccc4[nH]3)CC2)cc1	94*	1	i	-64	37	128
O=C(NC(=S)Nc1ccc(NC(=O)c2ccco2)cc1)c1ccccc1	-12	-7	i	19	19	96
COc1cccc(-c2cccc3c2NC(=O)C3(C)Cc2ccccc2F)c1 (stereo not given)	nt	nt	nt	1	nt	99
COc1ccc(NC(=O)c2cc(C3CCCCN3S(=O)(=O)c3cccs3)on2)c(C)c1 (stereo not given)	nt	nt	nt	9	nt	100
C=CCn1c(-c2cccn(Cc3ccc(Cl)cc3)c2=O)n[nH]c1=S	99*	7	i	16	35	90
COc1ccccc1NC(=O)CCN1CC(C)OC(C)C1 (stereo not given)	-32	93	+	2	23	96
COc1cc(NC(=S)NCc2cccnc2)cc(OC)c1OC	63*	-2	i	6	15	100
Nc1c(C(=O)c2ccccc2)sc2nsc(SCCN3CCOCC3)c12	61*	4	i	-44	8	123
O=c1c(/C=N/OCc2ccc(Cl)cc2Cl)c[nH]n1-c1cccc(Cl)n1	32	25*	i	-8	50	88
Cc1ccc(CCC(=O)Nc2ccc(C)c(C)c2)o1	-10	nt	nt	3	-79*	118
CCCc1nc2c3ccccc3ccn2c1Cc1ccccc1	nt	nt	nt	-10	nt	103
CC(=O)Nc1cc(-c2cccnc2)cn2c(-c3ccc(F)cc3)cnc12	nt	nt	nt	-20	nt	87
COc1ccc(-c2coc3c(C)c4oc(=O)c(CCC(=O)O)c(C)c4cc23)cc1	11	-2	i	5	-4	97
COCCNC(=O)C1Nc2ccc(C(F)(F)F)cc2C2C=CCC12 (stereo not given)	nt	nt	nt	-1	10	95
Cn1cc(/C=N/n2cnc3sc4c(c3c2=O)CCCC4)c2ccccc21	62*	-8	i	-13	36	101
COc1ccccc1CNS(=O)(=O)c1cc(CN2C(=O)c3cccnc3C2=O)ccc1OC	27	-5	i	-6	2	98
CSc1ccc(CN2C(=O)C(C)Oc3c(C(C)=O)cccc32)cc1 (stereo not given)	nt	nt	nt	0	nt	97
CCCCC1Cc2[nH]c(=S)[nH]c(=O)c2C(c2cccc3ccccc23)O1 (stereo not given)	nt	nt	nt	nt	nt	96
CCOC(=O)N1CCN(C(=O)CCn2c(=S)[nH]c3cc(OCC)c(OCC)cc3c2=O)CC1	66*	0	i	nt	28	nt
COc1ccc(C(=O)COC(=O)c2cccnc2Cl)c(OC)c1	20	59*	i	-15	32	104
CCOCCc1nnc(NC(=O)CN2C(=O)c3ccccc3C2=O)s1	25	-8	i	5	-89*	100
CCOC(=O)C1(COCc2ccccc2)CCCCC1=O (stereo not given)	nt	nt	nt	15	nt	101
C=CCc1cccc(C=Nc2c[nH]c(=O)[nH]c2=O)c1O	-24	0	i	13	23	108
SMILES	PHOSPHO1 inh	eIF4H inh	PABP polyA inh	PABP1 MLLE inh	AI-2 QS modul	ABCB6 inh 2
COc1ccc(-c2nn(-c3ccccc3)cc2/C=C/C(=O)OCC(=O)Nc2ccccc2C#N)cc1	34	-12	i	2	18	99
COC(=O)c1cc(=O)nc2sc(-c3cccs3)nn12	9	-3	i	0	31	110
Nc1[nH]c(=O)[nH]c(=O)c1N=Cc1ccccc1	nt	nt	nt	68*	nt	95
CC1CCN(S(=O)(=O)N2CCC(C(=O)NCc3ccc(F)cc3Cl)CC2)CC1	nt	nt	nt	-15	nt	93
COc1ccc(CN2C(=O)CCC2(C)c2nnnn2-c2ccc3c(c2)OCCO3)cc1 (stereo not given)	nt	nt	nt	nt	nt	103
CCCN(c1ccccc1F)S(=O)(=O)c1c[nH]c(C(=O)OC)c1	70*	-6	i	-3	14	102
